Whole data set: some 25,000 sequences, median “ln(normalized median fluorescence intensity)” near 6.7, cut for the highest 2% near 10. The entries come from a sample that favours the highest values as a whole.
The sequences below were run on PfHDP1 homeodomain (GST-tagged) (assay: gcPBM binding intensity (ln(normalized median fluorescence intensity)); higher = stronger DNA binding).
How it was run: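 GST-fused DNA-binding domains of P. falciparum, expressed in E. coli, were applied at about 25 μg on average for 1 h to an Agilent 4 × 180k array of primer-extended double-stranded 36-bp intergenic genomic probes and negative controls. Binding intensity is the highest Masliner-normalised natural-log median intensity across replicate spots of either probe orientation, measured with Alexa488 anti-GST antibody and a 488 nm scan.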

In order of falling “gcPBM binding intensity (ln)” value:
1. ATATGCACTCATTGTGCACACGCATATTACGAAAAG [CACACA_site2637]  11.6
2. ATGTAGAAGTAATGCACACATATGTATTTATATATA [CACACA_site5391]  10.9
3. TATATAACCGAGTGCACACACAAAAAAAAAGTGAAC [CACACA_site6806]  10.8
4. ATGCACTCATTGTGCACACGCATATTACGAAAAGAA [CACACA_site2638]  10.8
5. AATATAATATATTGCACACAAAAAGTGAATTATTCT [CACACA_site1684]  10.7
6. TAATAATTATTGCACGCACACAAAAACCTATAGATT [CACACA_site2931]  10.6
7. AAAATATAATATATTGCACACAAAAAGTGAATTATT [CACACA_site8489]  10.6
8. TCAAAAGAATAATTGGTGCAAATTATATAATATAAT [GTGCAC_site9804]  10.5
9. ATGTAGAAGTAATGCACACATATGTATATATATATA [CACACA_site2494]  10.5
10. TATATAATCGAGTGCACACACAAAAAAAAAGTGAAC [CACACA_site1483]  10.4
11. TTTAGTGAGTTTGTTGTGCACTGAAAAAATTACAAT  10.4
12. TGAATATTCATATGCACACAAATTAATATACATAAT [CACACA_site442]  10.3
13. TATATATAATATTGCACACAAAATTAAAAGTAAATA [CACACA_site19]  10.3
14. ATATGTAGAAGTAATGCACACATATGTATATATATA [CACACA_site8796]  10.3
15. TGTAATAATTATTGCACGCACACAAAAACCTATAGA [CACACA_site2932]  10.2
16. TGTATATAATCGAGTGCACACACAAAAAAAAAGTGA [CACACA_site8417]  10.1
17. GAACAAATTAAATAGGTGCATTAACATGTTCTATTT [GTGCAC_site9729]  10.1
18. AATGTGTTCATATATGCACACGCATATATATTATTG [CACACA_site9274]  9.95
19. TGTGTTCATATATGCACACGCATATATATTATTGTT [CACACA_site3822]  9.67
20. TGTGTTCATCTATGCACACGCATATATATTATTGTT [CACACA_site5985]  9.64
21. TATATATATAATATTGCACACAAAATTAAAAGTAAA [CACACA_site7889]  9.61
22. TATACATATGTATGCACACATACATACACATAGAAT [CACACA_site3480]  9.51
23. TATATATATATATATACACACATATACATATTGTTT [CACACA_site3499]  9.37
24. AATTCGTACCTCATTTGTACATATATATATATATAT [XGTACX_site5513]  9.34
25. ATATATATATAATAAGTGCAAAAAAAAGAAAAAAAT  9.3
26. ACGCACGAAATAAATACATGCATATTGTAAAAATTA [TGCATGCA_site310]  8.99
27. AAAAAATATAGATGCACACACAAAAAAACAAATTAA [CACACA_site6718]  8.71
28. ATATATATATTTATATTTATATGTAAATATCAACGT [TGCATGCA_negctrl_site32]  8.19
29. ATATGTAAAATGAAGATACATACATACATACATACA [CACACA_negctrl_site715]  7.53
30. TAATATATATAAACATGTACAAATCAAAAACAAAAG [XGTACX_site4076]  7.52
31. ATAAAGCCATACAATACACACATTTTACATGGGGGT [CACACA_site9072]  7.27
32. TTCAAGATTTATTATACACACATATTAATATATATA [CACACA_site573]  6.83
33. TATTTATTTAATTACACACGAACATATAACCATTTC [CACACA_site211]  6.81
34. ATCCCCATAAAAAATACACACAAATATTTATACATA [CACACA_site1001]  6.79
35. TTTAATAATTATTAAAGTACAAAATAAATATTGAAT [XGTACX_site7538]  6.7
36. ATGTGATAGAAGTACACACACATATGTATTTATAAT [CACACA_site5075]  6.7
37. ATATATAGAATGTGTACACACATATGTATTTATATA [CACACA_site810]  6.7
38. TGTTTATCATATTTGTGTCCTCATTTTTTAGTATCA [XGTACX_site947]  6.62
39. AAGTATGTATCACAAAGTACTTAAGCATATATTTAA [XGTACX_site4121]  6.57
40. TTATAATATATATAAAAGAAAAAAAATTATAATATA [CACACA_negctrl_site90]  6.53
41. ATTTCTCTATCGTAATGTACAAAAAAAAGGGAAAAG [XGTACX_site1335]  6.48
42. TTAACCTTTTGATATTGTACCCATAATCTAATACAA [XGTACX_site769]  6.47
43. AATAATAAAAAATATACACACATATATAAATAAATA [CACACA_site6164]  6.35
44. AGACTATCATTTTTTTAACACACAAAAAAAATAAAA [CACACA_site9173]  6.35
45. TTATAATAGTTAATATGTACATATTTAATAAATAAT [XGTACX_site3183]  6.23
